PubChem BioAssay AID2762 (National Center for Advancing Translational Sciences (NCATS), 2010)
Results filed as inconclusive are left out. Activity calls are given as the source filed them. Calls come from the whole dose curve; as a rule, active = well fitted inhibition curve with a large enough effect; inconclusive = small, poorly fitted or top-dose-only effect, or effect the other way; inactive = no such curve, though single readings can be large or run the other way.

Target: Nuclear receptor ROR-gamma (Mus musculus) (UniProt P51450)
Assay: Concentration response confirmation assay for inhibitors of ROR gamma transcriptional activity
Details: Drosophila S2 Gal4-RORgamma UAS-luciferase, 20 h; series mostly up to 46.1 µM
Excerpt: NIH Molecular Libraries Probe Production Network [MLPCN] NIH Chemical Genomics Center [NCGC] MLPCN Grant: R03 DA026211-01 Assay Provider: Dan Littman, New York University Assay Overview: The retinoic acid-related orphan receptor (ROR) gamma is a transcription factor that has a central role in the differentiation of Th17 cells, a subset of T helper cells that secrete the inflammatory cytokines IL-17, IL-17F, and IL-22. Th17 cells have been implicated in graft versus host disease, autoimmune disease and asthma. ROR gamma is induced in naive T helper cells in the presence of TGF-beta combined with IL-6, IL-21, or IL-23, and thereafter directs the expression of the Th17 lineage cytokines. To study the mechanism of action of ROR gamma, an insect cell-based assay was screened. This Drosophila Schneider cell line was stably transfected with two vectors: a gene expressing a fusion of the Gal4 DNA binding domain and ROR gamma transactivation domain under the control of the metallothionine promoter and a Photinus luciferase reporter regulated by the Gal4 binding site enhancer, UAS. […] Small molecule inhibitors of ROR gamma activity are detected by a decrease in luciferase reporter activity.
Assay Protocol Summary: For screening, 600 cells in 4 uL/well were dispensed into white solid 1536-well plates (Grenier) using a solenoid-based dispenser. Following transfer of 23 nL compound or DMSO vehicle by a pin tool, the plates were incubated 1 hr at ambient temperature, and 1 uL/well copper sulfate (700 uM final concentration) was added. The plates were centrifuged 15 s at 1000 RPM and incubated 20 hr at ambient temperature. After addition of 1.5 uL Photinus luciferase detection reagent, the plates were incubated 10 min at ambient temperature and then read by an ViewLux (Perkin Elmer) to detect luminescence. Keywords: NIH Roadmap, MLPCN, MLI, MLSMR, qHTS, NCGC, qHTS, nuclear hormone receptor, retinoic acid-related orphan receptor, ROR gamma

Nuclear receptor ROR-gamma (Mus musculus), sequence (P51450 whole entry, looked up): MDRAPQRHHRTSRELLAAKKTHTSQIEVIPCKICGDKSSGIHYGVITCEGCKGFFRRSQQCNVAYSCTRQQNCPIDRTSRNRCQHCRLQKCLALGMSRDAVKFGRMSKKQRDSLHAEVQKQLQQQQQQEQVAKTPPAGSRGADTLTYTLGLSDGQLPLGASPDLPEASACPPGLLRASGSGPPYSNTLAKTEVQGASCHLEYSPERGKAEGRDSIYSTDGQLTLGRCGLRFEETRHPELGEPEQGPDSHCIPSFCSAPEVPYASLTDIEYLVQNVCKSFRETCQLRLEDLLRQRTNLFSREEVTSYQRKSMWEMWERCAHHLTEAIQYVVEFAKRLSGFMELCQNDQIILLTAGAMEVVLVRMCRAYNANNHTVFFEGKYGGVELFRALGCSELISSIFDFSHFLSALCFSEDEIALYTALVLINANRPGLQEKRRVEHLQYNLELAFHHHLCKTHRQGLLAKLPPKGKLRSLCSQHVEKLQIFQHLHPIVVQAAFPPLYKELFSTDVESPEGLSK

SMILES | Potency
Cc1nc2ccccc2c(=O)n1-c1cc([N+](=O)[O-])cc([N+](=O)[O-])c1 | inactive
Cn1ncnc2c(=O)n(C)c(=O)nc1-2 | 0.996 µM (active)
O=C(Nc1ncc(Cc2ccccc2)s1)C1=NCCN1 | 9.96 µM (active)
